Data: PubChem BioAssay AID1159580 (chemical genetic matrix, 2015)
Screen size: about 5,500 compounds; about 2,000 (36%) were called active. About 18% were inconclusive and are not listed. No stated cut-off is given here; in the data, active means normalized growth mostly below about 0.91 (no sharp cut-off); inconclusive means no clear call, values can overlap the other calls; inactive means mostly above about 0.92. Some of the results follow.

Experiment: chemical genetic growth profiling, strain panel (AID 1159580);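 further: tested at 20 µM; growth read once vehicle control cultures reached saturation at 30 °C; 1 = growth at the plate median or of vehicle wells; lower values mean less growth of the strain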
Conditions: S. cerevisiae deletion strains, growth OD

Measured: normalized growth

CN(C)CCc1c[nH]c2ccc(C[C@H]3COC(=O)N3)cc12
inactive: locus YAL021C, strain ccr4, active compounds read low 1.02 | locus YAL026C, strain drs2, active compounds read low 1.01 | locus YAL030W, strain snc1, active compounds read low 1.01 | locus YBL061C, strain skt5, active compounds read low 1.01 | locus YBR009C, strain hhf1, active compounds read low 1.01 | locus YBR023C, strain chs3, active compounds read low 1.01 | locus YBR171W, strain sec66, active compounds read low 1.02 | locus YBR231C, strain swc5, active compounds read low 0.993 | locus YBR279W, strain paf1, active compounds read low 1.01 | locus YCL011C, strain gbp2, active compounds read low 1.01 | locus YCL016C, strain dcc1, active compounds read low 1 | locus YCL061C, strain MRC1, active compounds read low 1.01 | locus YCL069W, strain vba3, active compounds read low 1.01 | locus YCR088W, strain abp1, active compounds read low 1.01 | locus YDL005C, strain med2, active compounds read low 1.01 | locus YDL040C, strain nat1, active compounds read low 1.01 | locus YDR001C, strain nth1, active compounds read low 1.01 | locus YDR069C, strain doa4, active compounds read low 1.02 | locus YDR137W, strain rgp1, active compounds read low 0.993 | locus YDR159W, strain sac3, active compounds read low 1.04 | locus YDR195W, strain ref2 0.978 | locus YDR297W, strain sur2, active compounds read low 1.01 | locus YDR334W, strain swr1, active compounds read low 1.02 | locus YDR335W, strain msn5, active compounds read low 1.01 | locus YDR392W, strain spt3, active compounds read low 1.03 | locus YEL003W, strain gim4, active compounds read low 1 | locus YEL037C, strain rad23, active compounds read low 1.01 | locus YEL061C, strain CIN8 (second series), active compounds read low 1.01 | locus YER015W, strain faa2, active compounds read low 1.01 | locus YER016W, strain bim1, active compounds read low 1.01 | locus YER111C, strain swi4, active compounds read low 1.02 | locus YER155C, strain BEM2 (second series), active compounds read low 1.06 | locus YFR010W, strain ubp6, active compounds read low 1.02 | locus YGL167C, strain pmr1, active compounds read low 1.01 | locus YGL173C, strain kem1, active compounds read low 1 | locus YGL227W, strain vid30, active compounds read low 1.01 | locus YGL240W, strain doc1, active compounds read low 1.01 | locus YGL253W, strain hxk2, active compounds read low 0.998 | locus YHR013C, strain ard1, active compounds read low 1 | locus YHR027C, strain rpn1, active compounds read low 1.01 | locus YHR030C, strain SLT2, active compounds read low 1.02 | locus YHR079C, strain IRE1, active compounds read low 0.986 | locus YHR142W, strain chs7, active compounds read low 0.992 | locus YJL092W, strain hpr5, active compounds read low 1.01 | locus YJL095W, strain BCK1 (second series), active compounds read low 1.01 | locus YJL095W, strain BCK1, active compounds read low 1 | locus YJL115W, strain asf1, active compounds read low 1.01 | locus YJL129C, strain trk1, active compounds read low 0.988 | locus YJL154C, strain vps35, active compounds read low 1.01 | locus YJL164C, strain tpk1, active compounds read low 1.02 | locus YJL166W, strain qcr8, active compounds read low 1.01 | locus YJR066W, strain TOR1, active compounds read low 0.966 | locus YKL160W, strain elf1, active compounds read low 1 | locus YKR026C, strain gcn3, active compounds read low 0.992 | locus YKR091W, strain srl3, active compounds read low 0.997 | locus YLL001W, strain dnm1, active compounds read low 1.01 | locus YLL026W, active compounds read low 1.01 | locus YLL041C, strain sdh2, active compounds read low 1.01 | locus YLR027C, strain aat2, active compounds read low 1.01 | locus YLR113W, strain HOG1, active compounds read low 0.972 | locus YLR221C, strain rsa3, active compounds read low 1.02 | locus YLR258W, strain gsy2, active compounds read low 1.01 | locus YLR262C, strain YPT6 (second series), active compounds read low 1.01 | locus YLR320W, strain mms22, active compounds read low 1.01 | locus YLR342W, strain FKS1, active compounds read low 1.01 | locus YLR357W, strain rsc2, active compounds read low 0.973 | locus YLR370C, strain arc18, active compounds read low 1.01 | locus YLR384C, strain iki3, active compounds read low 1 | locus YML120C, strain ndi1, active compounds read low 1.02 | locus YMR058W, strain fet3, active compounds read low 1.01 | locus YMR125W, strain sto1, active compounds read low 1.01 | locus YMR129W, active compounds read low 1.01 | locus YMR205C, strain PFK2, active compounds read low 0.998 | locus YMR231W, strain pep5, active compounds read low 1 | locus YNL071W, strain lat1, active compounds read low 1.01 | locus YNL183C, strain NPR1, active compounds read low 0.978 | locus YNL209W, strain ssb2, active compounds read low 1.01 | locus YNL248C, strain rpa49, active compounds read low 1 | locus YNL322C, strain KRE1 (second series), active compounds read low 1.01 | locus YNR049C, strain mso1, active compounds read low 1.01 | locus YOR001W, strain rrp6, active compounds read low 0.998 | locus YOR070C, strain gyp1, active compounds read low 1.01 | locus YOR080W, strain dia2, active compounds read low 1 | locus YOR083W, strain WHI5, active compounds read low 1 | locus YOR106W, strain vam3, active compounds read low 1 | locus YOR231W, strain MKK1, active compounds read low 0.999 | locus YOR265W, strain rbl2, active compounds read low 1.01 | locus YOR270C, strain vph1, active compounds read low 0.991 | locus YOR290C, strain snf2, active compounds read low 1.01 | locus YPL051W, strain arl3, active compounds read low 1.01 | locus YPL078C, strain atp4, active compounds read low 1 | locus YPL106C, strain sse1, active compounds read low 1.04 | locus YPL240C, strain hsp82, active compounds read low 1.01 | locus YPL256C, strain CLN2, active compounds read low 1.02
